In the library only some 17% were active in any assay of this set; here they are far more common.
TDP1 cell CPT = qHTS for Inhibitors of human tyrosyl-DNA phosphodiesterase 1 (TDP1): qHTS in cells in presence of CPT; chicken DT40 Tdp1-/-;hTDP1 cells + 20 nM CPT, ATP luminescence, 48 h; Potency, µM (titrated, usually from 46.2 µM), most hits filed as inhibitors; actives 12% (n = 420,000); AID 686979, 2013; also: nearly all actives have a fitted effect of over 55% in size
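Chicken DT40 Tdp1-/- cells complemented with human TDP1, 400 cells/well, exposed to compounds plus 20 nM camptothecin for at least 48 h at 37 C; viability read as ATP content by CellTiter-Glo luminescence.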
TDP1 inh = qHTS Assay for Inhibitors of Tyrosyl-DNA Phosphodiesterase (TDP1); actives 0.28% (n = 350,000); Tyrosyl-DNA phosphodiesterase 1 (Homo sapiens), Q9NUW8; recombinant TDP1, AlphaScreen DNA substrate cleavage; Potency, µM (top dose mostly 130 µM), hits mostly inhibitors; also: nearly all actives have a fitted effect of over 40% in size
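Compounds were preincubated with Tdp1 (1 nM final) for 15 min at room temperature before substrate (15 nM final) started a 5 min reaction; beads (10 ug/ml final) were then added for 10 min before AlphaScreen detection.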
DT40 TDP1 no CPT = qHTS for Inhibitors of human tyrosyl-DNA phosphodiesterase 1 (TDP1): qHTS in cells in absence of CPT | AID 686978, 2013 | actives 15% (n = 420,000) | Potency, µM (titrated, usually from 46.2 µM), most hits filed as inhibitors | DT40 Tdp1-/- hTDP1 cells, no CPT, ATP luminescence, 48 h; also: nearly all actives have a fitted effect of over 55% in size
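Cells were dispensed at 400 per well, compounds added by pin tool, plates incubated ≥48 hr at 37 °C, then CellTiter-Glo added for 30 min at room temperature before luminescence reading. Line: DT40 Tdp1-/- complemented with hTDP1; camptothecin omitted.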
ClpP mod = qHTS Assay for Activators of ClpP. purified B. subtilis ClpP, FRET peptide cleavage, 20 min. Potency, µM (doses to about 57.5 µM). actives 1.9% (n = 340,000). ATP-dependent Clp protease proteolytic subunit (Bacillus subtilis (strain 168)), P80244. AID 651965, 2013; active = well fitted falling curve with a large enough effect; inconclusive = small, poorly fitted or top-dose-only effect; inactive = no such curve, though single readings can be large or run the other way; also: the source files actives as falling curves though it sought activators and does not explain the sign; nearly all actives have a fitted effect of over 65% in size
Target sequence (P80244 whole entry, looked up): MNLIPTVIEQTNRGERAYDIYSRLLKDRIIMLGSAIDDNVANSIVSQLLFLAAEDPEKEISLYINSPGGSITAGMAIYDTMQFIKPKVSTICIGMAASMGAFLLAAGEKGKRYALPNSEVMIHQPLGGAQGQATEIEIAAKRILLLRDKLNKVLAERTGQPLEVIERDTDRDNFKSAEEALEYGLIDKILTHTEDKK
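ClpP 10 microg/mL final, pH 8 Tris/KCl buffer with BSA, glycerol, Tween-20; compound pinned in; FRET-FV substrate; RT 20 min; Ex320/Em430; ΔFRET vs ADEP 5.8 microM, DMSO, no enzyme.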
ClpP inh valid = qHTS Assay for Activators of ClpP: Hit Validation of Inhibitors | actives 40% (n = 470) | Potency, µM (highest dose often 57.5 µM), actives largely listed as inhibitors | shares compounds with ClpP mod | purified B. subtilis ClpP, FRET-FV substrate cleavage, 20 min; also: nearly all actives have a fitted effect of over 70% in size
Large screens that a line does not name were inactive (follow-up assays come after a bar, where shown). Unless noted, calls follow the shape of the dose curve; as a rule, active = well fitted curve in the direction sought with a large enough effect; inconclusive = small, poorly fitted or top-dose-only effect, or another doubt; inactive = no such curve, though single readings can be large; an effect the other way counts as inactive or inconclusive.

COc1ccc(C)cc1NC(=O)Cc1c(C(=O)O)n(C)c2ccccc12	none (no result: TDP1 inh)
Fc1cc2nc(-c3ccncc3)[nH]c2cc1F	DT40 TDP1 no CPT inconclusive, ClpP mod 3.2µM | ClpP inh valid 17µM
CC(=O)Nc1ccc(NC(=O)c2ccc(N(C)S(=O)(=O)c3ccc(C)cc3)cc2)cc1	none | ClpP inh valid inconclusive
O=C1CC(c2ccccc2)CC(O)=C1C=Nc1ccccc1Cl (centres undefined)	TDP1 cell CPT inconclusive
COc1ccc(NC(=O)C(c2cc3ccccc3o2)n2c(=O)c(-c3cc4ccccc4[nH]3)nc3ccccc32)cc1 (centres undefined)	TDP1 cell CPT inconclusive, DT40 TDP1 no CPT inconclusive (no result: TDP1 inh) | ClpP inh valid inactive
CC#CCN1c2ccccc2[C@]23C[C@@H](C(=O)OC)N(S(=O)(=O)c4ccc(OC)cc4)C2=NC(C(=O)OC)=C(C(=O)OC)[C@H]13	none (no result: TDP1 cell CPT, DT40 TDP1 no CPT, ClpP mod)
CCC(=O)Nc1cc2nn(-c3ccc(OC)cc3)nc2cc1C	ClpP mod 2.8µM | ClpP inh valid 19µM
CC(C)NC(=O)N1CCC2(CC1)CCN(C(=O)c1ccncc1)CC2	none (no result: TDP1 inh, ClpP mod)
OC1Cc2ccccc2C1Nc1cccc(C(F)(F)F)c1 (centres undefined)	DT40 TDP1 no CPT inconclusive (no result: TDP1 inh)
Cc1ccc(NC(=O)COC(=O)COc2ccc3ccc(=O)oc3c2)cc1[N+](=O)[O-]	none | ClpP inh valid 19µM
CCCCC(=O)Nc1cc2nn(-c3ccc(OC)cc3)nc2cc1C	ClpP mod 1µM | ClpP inh valid 24µM
O=C(NCc1ccccc1)C(c1cc2ccccc2o1)n1c(=O)c(-c2cc3ccccc3[nH]2)nc2ccccc21 (centres undefined)	TDP1 cell CPT inconclusive, DT40 TDP1 no CPT inconclusive (no result: TDP1 inh) | ClpP inh valid inactive
Cc1ccc(Nc2c(-c3ccc(Br)o3)nc3ccccn23)cc1	TDP1 cell CPT inconclusive, DT40 TDP1 no CPT inconclusive, ClpP mod 8.9µM | ClpP inh valid inconclusive
Cc1ccnc(NC(=O)c2ccc(OCc3c(C)noc3C)cc2)c1	none | ClpP inh valid inactive
COc1cccc(NC(=O)Cn2c(-c3cncs3)nc3ccccc32)c1	TDP1 cell CPT inconclusive, ClpP mod 8.9µM | ClpP inh valid inactive
Cc1noc(C)c1S(=O)(=O)Nc1ccccc1N1CCOCC1	none
Fc1ccc2nc(Nc3nc4c(F)cccc4s3)sc2c1	TDP1 cell CPT inconclusive, DT40 TDP1 no CPT inconclusive, ClpP mod 8.9µM | ClpP inh valid 4.9µM
COc1ccc(-c2cc3nc4n(c(=O)c3s2)CCC4)cc1	TDP1 cell CPT 15µM, DT40 TDP1 no CPT inconclusive | ClpP inh valid 1.9µM
O=C(CNS(=O)(=O)c1ccc(Cl)c(C(F)(F)F)c1)NC1CCCCCC1	none
CN(Cc1cnn(Cc2ccccc2)c1)C(=O)CN=C1NS(=O)(=O)c2ccccc21	none
COc1ccc(C(=O)Nc2cc(-c3ccccc3)nn2-c2ccccc2)cc1	TDP1 cell CPT inconclusive, DT40 TDP1 no CPT inconclusive
Cc1nc2ccc([N+](=O)[O-])cc2c(=O)n1Cc1ccccc1Br	none | ClpP inh valid inactive
Fc1ccc2nc(Nc3nc4cc5c(cc4s3)OCCO5)sc2c1	TDP1 cell CPT 16µM, DT40 TDP1 no CPT inconclusive, ClpP mod 6.3µM | ClpP inh valid 3.9µM
Cc1nc2ccc(-c3nc4ccccc4o3)cc2[nH]1	DT40 TDP1 no CPT inconclusive, ClpP mod 3.2µM | ClpP inh valid 15µM
O=C(Oc1cc(Cl)cc(Cl)c1)c1cnc2n(c1=O)CCS2	none (no result: ClpP mod)
Cc1ccc(C2Nc3ccccc3-c3nc4ccccc4n32)o1 (centres undefined)	TDP1 cell CPT inconclusive, DT40 TDP1 no CPT inconclusive, ClpP mod 0.71µM | ClpP inh valid 11µM
COc1ccc(C(=O)Nc2ccccc2)cc1S(=O)(=O)Nc1ccc(Br)cc1	none
CN1C(=O)Cc2cc(S(=O)(=O)N3CCN(c4ccccc4F)CC3)ccc21	TDP1 cell CPT inconclusive
COc1ccc(C(=O)Nc2nnc(-c3cccs3)s2)cc1	TDP1 cell CPT 10µM, DT40 TDP1 no CPT 12µM | ClpP inh valid 17µM
CCOC(=O)CSc1nc2c(sc3ccccc32)c(=O)n1CCc1ccccc1	DT40 TDP1 no CPT inconclusive
Cc1cc(=O)oc2cc(OCC(=O)OCC(=O)Nc3ccccc3C(C)C)ccc12	none | ClpP inh valid inconclusive
Cc1ccc(S(=O)(=O)N(C)C)cc1NC(=O)COC(=O)COc1ccc2c(C)cc(=O)oc2c1	none | ClpP inh valid inactive
COc1ccc(-c2cc3ccc(O)c(CN4CCCC4)c3oc2=O)cc1OC	TDP1 cell CPT inconclusive, DT40 TDP1 no CPT inconclusive
Fc1ccc2nc(Nc3nc4c(F)cc(F)cc4s3)sc2c1	TDP1 cell CPT 16µM, DT40 TDP1 no CPT 15µM, ClpP mod 8.9µM | ClpP inh valid inconclusive
Cc1[nH]c2ccccc2c1C(O)c1ccncc1 (centres undefined)	none (no result: ClpP mod)
O=C1CC(c2ccccc2)Cc2nc3nc(C(F)(F)F)nn3cc21 (centres undefined)	none | ClpP inh valid inactive
COc1cc2nc(N(C)C)c(CNCc3nonc3C)cc2c(OC)c1OC	none (no result: TDP1 inh, ClpP mod)
Cn1c(=O)c(-c2ccc(Cl)cc2)nc2cnc(Oc3cccc(Cl)c3)nc21	none (no result: TDP1 inh, ClpP mod)
CC(=O)Nc1cc(C(=O)N2CCc3ccccc3C2)ccc1Sc1ccc(Cl)cc1	TDP1 cell CPT inconclusive, DT40 TDP1 no CPT inconclusive
COc1ccc(C2=NN(CCC(=O)NCc3ccc4c(c3)OCO4)C(=O)CC2)cc1	none
CCCOc1ccc(Cn2c(=O)oc3ccc(C)cc32)cc1OC	TDP1 cell CPT inconclusive | ClpP inh valid inactive
O=C(Nc1cccc(Cl)c1Cl)c1cc(S(=O)(=O)NCc2ccc3c(c2)OCO3)ccc1F	none | ClpP inh valid inconclusive
CC(=O)N1CCc2c(sc(NC(=O)C3CCCN3S(=O)(=O)c3cccs3)c2C(N)=O)C1 (centres undefined)	TDP1 cell CPT 21µM, DT40 TDP1 no CPT 16µM, ClpP mod 4µM | ClpP inh valid inactive
CSc1cccc(NC(=O)c2ccc3c(c2)c(C)c(C)n3Cc2ccc(F)cc2)c1	TDP1 cell CPT inconclusive, DT40 TDP1 no CPT inconclusive, ClpP mod 7.1µM | ClpP inh valid 27µM
COc1ccc(NC(=O)Cn2c(=O)c3cccn3c3ccccc32)cc1	TDP1 cell CPT inconclusive | ClpP inh valid inactive
Cc1cc(=O)oc2cc(OCC(=O)OCC(=O)NCc3ccc4c(c3)OCO4)ccc12	none | ClpP inh valid inactive
CCOC(=O)C1CCCN(c2ncnc3c2oc2ccccc23)C1 (centres undefined)	TDP1 cell CPT inconclusive, DT40 TDP1 no CPT 13µM | ClpP inh valid inactive
O=C(Nc1ccccc1)c1cc2c(-c3ccccc3)nn(-c3ccccc3)c2s1	ClpP mod 7.1µM (no result: TDP1 cell CPT, DT40 TDP1 no CPT) | ClpP inh valid 19µM
